The entries come from a sample that favours hits as a whole.
MBNL1 CUG block – qHTS Assay for Inhibitors of MBNL1-poly(CUG) RNA binding; 0.036% of 280,000 active; Potency, µM (series often up to 57.5 µM), inactives show at the top dose activity change, negative = inhibition, usual class: inhibitors; Muscleblind-like protein 1 (Homo sapiens), Q9NR56; TR-FRET MBNL1-His/biotin-(CUG)12 binding, 665/545 ratio; active means well fitted inhibition curve with a large enough effect in the signal ratio, with a control signal flat, not every such curve was filed as active; inconclusive means small, poorly fitted or top-dose-only effect, or effect the other way, or a change in a side signal; inactive means no such curve, though single readings can be large or run the other way; the % refers to the signal ratio; further: potency means the concentration at half of the fitted maximal effect; on the % scale 0 is the no-effect control and ±100 the full control effect
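MBNL1-His + Biotin-(CUG)12, cpd titration 92 nM–58 uM; Tb anti-His Ab 0.055 ng/ul, SA-XL665 5 nM (final); 60 min RT; ratiometric 665/545 nm, Ex 340 nm; normalized to buffer and full-complex controls.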
Rango release inh – qHTS Assay for Inhibitors of RanGTP induced Rango (Ran-regulated importin-beta cargo) - Importin beta complex dissociation | 0.071% of 340,000 active | Biochemical FRET Rango-importin beta, RanGTP-induced dissociation | Potency, µM (doses to about 46.1 µM), without a hit: at the top dose activity change, negative = inhibition; further: potency means the concentration at half of the fitted maximal effect; % of control where 0% means no effect; nearly all actives have a fitted effect of over 45% in size
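FRET read at 45 min, room temperature: inhibitors block the CFP/YFP signal rise when RanGTP (0.6 uM Ran, 2 mM GTP, 0.2 uM RCC1) frees Rango (0.1 uM) from importin beta (0.25 uM). Pre-read after 5 min compound exposure flags interference.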
ClpP mod – qHTS Assay for Activators of ClpP; purified B. subtilis ClpP, FRET peptide cleavage, 20 min; Potency, µM (top dose mostly 57.5 µM), for the others: at the top dose activity change, negative = active; 1.9% of 340,000 active; AID 651965, 2013; active means well fitted falling curve with a large enough effect; inconclusive means small, poorly fitted or top-dose-only effect; inactive means no such curve, though single readings can be large or run the other way; further: potency means the concentration at half of the fitted maximal effect; the source files actives as falling curves though it sought activators and does not explain the sign; nearly all actives have a fitted effect of over 65% in size
Target sequence (P80244 whole entry, looked up): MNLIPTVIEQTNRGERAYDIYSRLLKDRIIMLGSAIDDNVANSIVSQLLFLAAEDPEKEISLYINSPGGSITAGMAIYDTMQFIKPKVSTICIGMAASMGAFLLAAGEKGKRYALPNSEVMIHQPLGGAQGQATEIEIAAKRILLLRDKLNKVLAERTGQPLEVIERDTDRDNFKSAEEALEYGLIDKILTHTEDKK
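Buffer: 100 mM Tris/HCl pH8, 100 mM KCl, 0.05% low protease BSA, 2.5% glycerol, 0.01% Tween-20. ClpP 10 microg/mL final; 20 min RT; delta FRET normalized to ADEP and DMSO controls.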
CBFb-RUNX1 inh – qHTS Assay for Compounds Blocking the Interaction Between CBF-beta and RUNX1 for the Treatment of Acute Myeloid Leukemia; 230,000 tested, under 10 active; Potency, µM (top dose mostly 59.8 µM), for inactives: at the highest dose activity, negative = inhibition, actives largely listed as inhibitors; AlphaScreen CBFb-His/RUNX1-biotin binding, biochemical; active means well fitted curve in the direction sought with a large enough effect; inconclusive means small, poorly fitted or top-dose-only effect, or effect the other way, or another doubt; inactive means no such curve, though single readings can be large or run the other way; further: % of control where 0% means no effect
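Read-out: AlphaScreen. Format: His-CBF-beta with biotinylated RUNX1 (30 nM each) preincubated 20 min, compound 15 min, Ni-chelate plus streptavidin beads 90 min; room temperature throughout.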
Rango-impB inh – qHTS Assay for Inhibitors of Rango (Ran-regulated importin-beta cargo) - Importin beta complex formation; Importin subunit beta-1 (Homo sapiens), Q14974; Rango CFP/YFP FRET sensor + importin beta, 45 min; Potency, µM (highest dose often 92.2 µM), for the others: top-dose inhibition of complex formation; 0.031% of 340,000 active;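 further: potency means the concentration at half of the fitted maximal effect; 0% = DMSO wells and 100% = buffer wells lacking importin beta; nearly all actives have a fitted effect of over 15% in size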
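Inhibition scored from the CFP 486 nm/YFP 530 nm FRET ratio 45 min after adding 0.125 microM importin beta to 50 nM Rango biosensor preincubated 5 min with compound (room temperature, PBS with DTT, Tween-20, BSA). No-importin wells as positive control.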
* marks the source's active call; other numbers are inactive results; i = inactive; ? = inconclusive; nt = not tested or not shown. Unless noted, the call rests on the fitted dose curve.

SMILES	MBNL1 CUG block	Rango release inh	ClpP mod	CBFb-RUNX1 inh	Rango-impB inh
CCC(Sc1nc(-c2ccc(F)cc2)nc2c1Cc1c(CO)cnc(C)c1O2)C(=O)Nc1ccc(F)cc1 (stereo unspecified)	nt	nt	-8%	nt	nt
CCNS(=O)(=O)c1ccc(CCC(=O)NCc2cccnc2)cc1	-5%	-8%	-1%	nt	-3%
CCCCn1c(=NC(=O)c2ccc3c(c2)OCO3)c(C#N)cc2c(=O)n3cccc(C)c3nc21	-3%	?	32µM*	2%	?
COc1ccc2nc3c(cc2c1)c(NC(=O)C1CCCO1)nn3CC(C)C (stereo unspecified)	24%	?	22µM*	29%	?
CCOC(=O)c1c(NC(=O)CSc2nnc3ccccn23)sc2c1CCC2	20%	-12%	-3%	-2%	6%
CC(C)(C)n1nnnc1CN(Cc1ccco1)Cc1cc2cc3c(cc2[nH]c1=O)OCO3	15%	?	28µM*	5%	?
CN1CCN(c2cc(-c3ccccc3)nc3cc(-c4ccc(F)cc4)nn23)CC1	4%	16%	22µM*	15%	-5%
Cc1ccc(C(=O)C[n+]2ccc(-c3nnc4n3CCC4)cc2)cc1	?	-7%	11µM*	-2%	?
O=C(CC1SC(=O)N(c2ccccc2)C1=O)Nc1ccccc1 (stereo unspecified)	8%	-10%	4%	-10%	0%
COc1ccc2cc(/C=N/O)c(Cl)nc2c1	20%	0%	-8%	-2%	3%
C=CCn1cc(-c2ccccc2)cc(C#N)c1=O	?	-9%	?	1%	0%
COc1ccccc1N(Cc1cc2cccc(C)c2[nH]c1=O)C(=O)c1cccc(Cl)c1	nt	nt	25µM*	nt	nt
CCOc1ccc(S(=O)(=O)NCc2ccc(Cl)cc2)c2cccnc12	10%	-4%	16µM*	2%	?
O=C(OCc1ccccc1)c1cccc(-c2nnc(-c3ccccc3)o2)c1	-4%	-1%	35µM*	5%	0%
N#C/C(=C(/O)CSc1ccccn1)c1nc2ccccc2s1	-6%	?	0%	6%	?
Cc1ccccc1NC(=O)CSc1nc(=O)n(CCN2CCOCC2)c2c1CCC2	nt	nt	-4%	nt	nt
CCOC(=O)C1CCCN(S(=O)(=O)c2ccc(Cl)nc2)C1 (stereo unspecified)	nt	29%	22µM*	nt	-5%
CCN1CCN(c2oc(-c3ccc(OC)cc3)nc2C#N)CC1	nt	1%	3.2µM*	nt	-4%
CCOc1ccc(NC(=O)C(=O)NCCc2ccccc2)cc1	nt	nt	2%	nt	nt
N#C/C(=C\c1cc(Br)c(O)c(Br)c1)c1nc2ccccc2c(=O)[nH]1	nt	nt	25µM*	nt	nt
COc1cc2cc(CN(Cc3cccs3)C(=S)Nc3ccccc3)c(=O)[nH]c2cc1OC	-1%	2%	10µM*	10%	-1%
c1ccc2c(c1)NC1(CCCCCC1)n1c-2nc2ccccc21	5%	5%	63%	2%	-1%
COc1ccc2cc3cc(C(=O)N4CCN(Cc5ccc6c(c5)OCO6)CC4)oc3nc2c1	?	-10%	32µM*	1%	1%
COc1ccc(-c2ccc([C@H]3[C@H]4C=CC[C@@H](C)[C@@H]4C(=O)N3Cc3ccccc3)c(F)c2)cc1C	-2%	7%	25µM*	2%	0%
CCc1ccc(-n2nc(C)c3c(C)cc(=O)n(Cc4nc(-c5ccccc5)oc4C)c32)cc1	nt	nt	-7%	nt	nt
CCOc1ccc(-c2c(C)nn3c(C)c(C(=O)NCc4cccc(OC)c4)cnc23)cc1OCC	nt	nt	3%	nt	nt
CCCCNC(=O)c1ccc2c(c1)NC(=O)C(CS(=O)(=O)Cc1ccc(F)cc1Cl)N2 (stereo unspecified)	nt	nt	40µM*	nt	nt
